Measured values taken from ChEMBL document CHEMBL3988442, “University of Dundee, Small-Polar-MMV Screening Library” (2021).

Biological target: AMP-activated protein kinase, AMPK (Homo sapiens) (UniProt P54646+O43741+P54619+Q9UGJ0+Q9Y478+Q13131+Q9UGI9)
Experiment: AMP-dependent Kinase enzyme assay. An in vitro enzyme assay that detects ADP turnover that is directly proportional to AMPK activity. This uses naive AMPK that is activated during the assay with MK-8722
Assay type: functional
Set-up: scale not given: direction of the effect not stated beside the values
Conditions: 30 µM

Row | SMILES | Percent Effect [%]
1 | CC(C)CN1C[C@@H](C(=O)O)C[C@@H](C(=O)NCc2ccncc2)C1 | -2.13
2 | O=C(c1cc(C2CC2)nc2onc(-c3ccccc3)c12)N1CC[C@H](O)C1 | 4.74
3 | COC(=O)c1ccoc1CN(C)CC(=O)NC1CCS(=O)(=O)C1 (stereo not given) | -0.853
4 | CNC(=O)c1cccnc1NCc1ccc(Cn2ccnc2)cc1 | -1.78
5 | CCN(C)S(=O)(=O)N1CCC(C(O)c2ccc(F)cc2)CC1 (stereo not given) | -1.14
6 | CCN(Cc1cccnc1)C1CCN(c2ccccc2)C1=O (stereo not given) | -2.42
7 | O=C(NCCCn1cccn1)C1COCC(=O)N1Cc1ccccc1 (stereo not given) | -3.92
8 | Cc1cc(NC(=O)NCCO)nn1-c1ccc(Cl)cc1Cl | -2.67
9 | COc1ccc(C2CN(c3cc(C)ncn3)CCN2C(C)=O)cc1 (stereo not given) | 21.4
10 | CC(=O)N1CC(C(=O)NC(C)c2cnn(C)c2C)C1 (stereo not given) | 8.59
11 | O=C(CCc1ccc(Cl)cc1)N[C@@H]1CC[C@@H](O)[C@@H]1O | 14.5
12 | NCC(CO)Cc1ccc(OC(F)(F)F)cc1 (stereo not given) | -4.6
13 | CC(O)CN(C)S(=O)(=O)c1ccc(C#N)cc1F (stereo not given) | 1.31
14 | O=C(Cn1cccn1)N1CCC(c2nnc(-c3ccsc3)o2)CC1 | 14
15 | N#CC1COCCN1C(=O)c1ccc2[nH]cnc2c1 (stereo not given) | -8.21
16 | c1ccc2oc(C3CCN(Cc4ncon4)CC3)nc2c1 | -10.5
17 | c1cnc(N2CCC(OCC3CCCCO3)CC2)nc1 (stereo not given) | 2.8
18 | COCCN1C(=O)[C@H]2CC[C@@H]1CN(S(=O)(=O)c1cccc(Cl)c1)C2 | 27.4
19 | CC(C)N(Cc1ccccn1)C(=O)CCC(=O)c1ccccc1 | -4.49
20 | CCc1cc(N2CCC(NCc3ccc(C)o3)CC2)ncn1 | 6.83
21 | O=C1NCCCCC1NC(=O)N1CCc2ccccc21 (stereo not given) | -3.02
22 | CC(NC(=O)N1CCCN(C)CC1)c1ccc2c(c1)OCCO2 (stereo not given) | 3.15
23 | COc1ccc(Cl)cc1C(=O)N1C[C@H](C(C)C)[C@@H](N)C1 | 6.24
24 | CCc1ccc(-c2noc(Cn3nc(C(N)=O)ccc3=O)n2)cc1 | -8.7
25 | Cc1c(NC(=O)CN(C)S(C)(=O)=O)cccc1OC1CCCC1 | -0.429

Row | SMILES | Percent Effect [%]
26 | CC(O)CN1CCN(C(=O)CCOc2ccccc2F)CC1 (stereo not given) | -1.3
27 | CN(C)CC1(O)CCCN(C(=O)Cn2nc3ccccc3n2)CC1 (stereo not given) | -12.7
28 | CN(C)c1cccc(C(=O)N2CCn3c(nnc3C3CC3)C2)c1 | -2.33
29 | Cc1cc(C)c2[nH]c(C(=O)NCCN3CCNC3=O)c(C)c2c1 | 11.1
30 | COCCN1CCN(C(=O)C(c2cccc(F)c2)N(C)C)CC1 (stereo not given) | -5.71
31 | Cc1cc(CN(C)C(C(=O)O)c2ccc(C(C)(C)C)cc2)on1 (stereo not given) | 8.61
32 | O=C(Cn1cc(I)cn1)N1CCNC1=O | 0.6
33 | CC(C)NC(=O)C1(Cc2ccccc2-c2ccccc2)CCCNC1 (stereo not given) | 13.9
34 | CCCN(CCc1ccccn1)C(=O)CCc1cnn(C)c1 | 4.13
35 | CCc1cc(NCCCNS(C)(=O)=O)nc(-c2ccccn2)n1 | -7.82
36 | Cc1cc(C2CCCN(Cc3cccnc3)C2)n[nH]1 (stereo not given) | -0.765
37 | CCOCCNC(=O)CCC1CCCO1 (stereo not given) | 2.99
38 | O=C(CCn1cnnn1)N1CCCC(CO)(CCc2ccccc2)C1 (stereo not given) | 6.31
39 | Cc1ccc(C)c(CC(=O)NC2CCS(=O)(=O)CC2)c1 | -4.86
40 | Cc1nn2cccnc2c1C(=O)NCc1ccccc1OC1CCC1 | 6.53
41 | COc1cccc(-c2ncc(CN3CCOCC(O)C3)s2)c1 (stereo not given) | 2.77
42 | CC(NC(=O)N1CCCC1)c1ccc(S(N)(=O)=O)cc1 (stereo not given) | 9.72
43 | Cc1ccn(C)c(=O)c1NC(=O)N(C)Cc1cccc(OC(C)C)c1 | -92.7
44 | CCOc1ccc(NC(=O)NCCCN(C)S(C)(=O)=O)cc1C | -4.23
45 | Cc1nn(C)c(Cl)c1C(=O)NCC1(C(N)=O)CCOCC1 | -1.15
46 | CC(C)CN1CCC(NC(=O)N(C)Cc2csc3ccccc23)CC1 | 0.225
47 | COc1ccc2c(c1)CCCC2CC(=O)NCC(=O)O (stereo not given) | 3.73
48 | CCC[C@H]1CN(Cc2cc(C#N)n(C)c2C)C[C@@H]1N(C)C | 2.21
49 | COc1cc(N(C)Cc2cc(C(C)(C)C)n[nH]2)ncn1 | -15.7
50 | CSCC(=O)N(C)Cc1noc(-c2ccccc2)n1 | 6.32

Row | SMILES | Percent Effect [%]
51 | c1c[nH]c(-c2cn(CCSc3cnn[nH]3)nn2)n1 | -8.05
52 | COc1ccc(C(C)NCCc2ccc(NC(C)=O)cc2)cc1F (stereo not given) | 5.54
53 | CCN(Cc1nc(Cc2ccccc2)no1)C1CC1 | 9.85
54 | Cc1ccc(O)c(C(=O)N2CCC3(CCCNC3)C2)c1 (stereo not given) | 11.1
55 | COc1ccc(CN(Cc2ccsc2)CC2CCCO2)cn1 (stereo not given) | 5.75
56 | Cc1nc(C)c(COc2ccc(S(=O)(=O)N(C)C)cc2)s1 | 4.6
57 | Cn1cc(N2CCN(c3ccc(C#N)c(Cl)c3)CC2=O)cn1 | -3.11
58 | Cc1ncc(CC(=O)N2CCCCC2CCN2CCCC2)c(=O)[nH]1 (stereo not given) | 0.508
59 | Cc1nc2c(c(=O)[nH]1)CN(C(=O)CC[C@@H]1CCCN3CCCC[C@H]13)C2 | 16.1
60 | CC(C)N(C)C(=O)C1CCN(Cc2cnc3ccccn23)CC1 | -1.05
61 | c1ccc(CCN2CCCC2c2cccc(Nc3nccs3)n2)cc1 (stereo not given) | 3.49
62 | CCC(C#N)NC(=O)c1sccc1OC (stereo not given) | 2.49
63 | O=C(Cn1cnc2ccsc2c1=O)c1ccc2c(c1)OCCO2 | -4.28
64 | CCCn1nc(C)c(CN2CC3(CCOC3)CCC2=O)c1C (stereo not given) | 1.7
65 | CC(C)Cc1cc(CNC(=O)c2ccccc2C2CCNC2)no1 (stereo not given) | 3.3
66 | Fc1ccc(N2CCCN(c3ccc(Cn4ccnc4)cn3)CC2)cc1 | -3.34
67 | Cn1ccnc1CNCCNc1ncc(Cl)cc1Cl | -1.1
68 | CCCC(=O)Nc1cnn(CC(=O)Nc2ccc(SC)cc2)c1 | -33.2
69 | FC(F)(F)c1nc(NC2CCc3ncnn3C2)c2ccccc2n1 (stereo not given) | -0.0839
70 | CN1CCN(c2ccc(F)cc2NC(=O)NCCn2ccnc2)CC1 | 12.1
71 | COCCC(=O)N1CCCC(CCc2ccc(F)c(F)c2)C1 (stereo not given) | 8.62
72 | CC(C(N)=O)N1CCN(c2ncc(Br)cn2)CC1 (stereo not given) | -3.12
73 | Cc1nn(C)cc1NC(=O)CN1CCN(C2CCCC2)C(=O)C1 | 16.5
74 | CC(NC(=O)C(C)(C)C)c1cc(O)nc(-c2cccnc2)n1 (stereo not given) | 6.37
75 | Cc1nccn1-c1ccc(C(=O)NCC(F)(F)F)nn1 | -3.73

Row | SMILES | Percent Effect [%]
76 | O=S(=O)(NC1CCOC1)c1ccc(C(F)(F)F)nc1 (stereo not given) | 6.19
77 | CCc1nnc(CNC(=O)CCC2CCCN(C)C2)s1 (stereo not given) | -1.32
78 | NC(=O)COc1cccc(Cn2cc(Br)cn2)c1 | 3.8
79 | Cc1cc(C)n(CC2CCN(CC(O)CN3CCOCC3)CC2)n1 (stereo not given) | -1.36
80 | COc1ccccc1C(C)(C)NC(=O)Nc1ccc(F)c(C(N)=O)c1 | -5.46
81 | CN(Cc1cc(Br)cn1C)C(=O)c1cccnc1 | -0.766
82 | CCCOc1cc(CNC(=O)Nc2cccc(C(C)=O)c2)ccn1 | -3.21
83 | Cc1cc(-n2cccn2)ccc1CN1CCOCC(CN(C)C)C1 (stereo not given) | -0.486
84 | COCC(O)CNC(=O)c1cc(COc2ccc3c(c2)CCCC3)on1 (stereo not given) | -0.134
85 | CN(CCOc1ccccc1)C(=O)Nc1cccn(C)c1=O | -59.2
86 | Cc1cc(C(=O)N2CCN(c3ncc4c(n3)CCOC4)CC2)sc1C | 16.3
87 | Cc1ccc(CNCc2nccn2C)c(OCC2CC2)c1 | 3.02
88 | O=C(Nc1ccccc1F)NC1(CO)CCOCC1 | -1.57
89 | NC(=O)COc1ccc(CN2CCC3(CC2)[C@H](O)C[C@@H]3O)cc1Cl | 8.11
90 | CCCn1cc(-c2cc(C(=O)N(C)C)c3cccc(C)c3n2)cn1 | 7.04
91 | OCc1csc(N2C[C@@H](CN3CCCCCC3)[C@@H](CO)C2)n1 | -3.32
92 | CN(C)c1nc2c(c(=O)[nH]1)CCN(C(=O)C1CCCO1)C2 (stereo not given) | 2.77
93 | FC(F)(F)c1cccc(OC2CCN(Cc3ncc[nH]3)CC2)c1 | 7.66
94 | CC(NC(=O)Nc1ccc(-c2csnn2)cc1)C(=O)NC(C)(C)C (stereo not given) | -8.32
95 | COc1ncccc1C(=O)NCCn1cnc(C)cc1=O | -2.02
96 | O=C(Cc1ccccc1O)NC1CCCN(c2ccccc2F)C1=O (stereo not given) | 8.51
97 | COCCN1CCN(Cc2cnc(C3(C)CCCCO3)nc2)CC1 (stereo not given) | 11.3
98 | Cc1cc(C)c2[nH]c(C(=O)NCCN3CCCC3=O)c(C)c2c1 | 13.3
99 | CCc1ccc(C(=O)NC[C@H]2CCCN2C(=O)c2ccc(CC)o2)o1 | -0.868
100 | c1cnc(N2CCC(c3nccn3CC3CC3)CC2)nc1 | 9.63
